Tested on: Vero E6 infected with SARS-CoV-2
Assay: inhibition of SARS-CoV-2 cytopathic effect; higher = more antiviral protection, active = above 15
Conditions: 48 h

Measured: inhibition of SARS-CoV-2 cytopathic effect

O=C(c1ccc(C(=O)N2CCC(N3CCCC3)CC2)c(Nc2ccccc2)c1)N1CCC(N2CCCC2)CC1
inactive: 1 nM 0.43% | 8.33 nM -1.56% | 100 nM 0.31% | 833.33 nM -4.9% | 10000 nM -1.44%

CO[C@H]1/C=C\C=C(/C)C(=O)NC2=CC(=O)C(NCCN(C)C)=C(C[C@@H](C)C[C@H](OC)[C@H](O)[C@@H](C)/C=C(\C)[C@@H]1OC(N)=O)C2=O [alvespimycin]
inactive: 1 nM 0.5% | 8.33 nM 1.37% | 100 nM 0.62% | 833.33 nM 1.28% | 10000 nM 12.4%

Cc1nnc(C(=O)NC(C)(C)c2nc(C(=O)NCc3ccc(F)cc3)c(O)c(=O)n2C)o1 [raltegravir]
inactive: 1 nM 3.09% | 8.33 nM -0.27% | 100 nM 2.75% | 833.33 nM 1.2% | 10000 nM 1.12%

COc1ccc(Cl)cc1C(=O)NCCc1ccc(C(=O)O)cc1 [meglitinide]
inactive: 1 nM 2.2% | 8.33 nM 0.5% | 100 nM 1.3% | 833.33 nM 0.11% | 10000 nM 1.33%

COc1cnc(NS(=O)(=O)c2ccc(N)cc2)nc1 [sulfameter]
inactive: 1 nM -0.38% | 8.33 nM 1.1% | 100 nM 0.11% | 833.33 nM 0.46% | 10000 nM 2.89%

O=C(O)CCCCN(CCc1ccccc1OCc1ccc(CCc2ccccc2)cc1)Cc1ccc(C(=O)O)cc1 [cinaciguat]
inactive: 1 nM 1.27% | 8.33 nM 2.69% | 100 nM 2.55% | 833.33 nM 2.26% | 10000 nM -3.15%

Nc1cc(-c2ccncc2)c[nH]c1=O [amrinone]
inactive: 1 nM 3.03% | 8.33 nM 3.76% | 100 nM -3.46% | 833.33 nM -6.26% | 10000 nM 1.36%

CC[N+](CC)(CC(=O)Nc1c(C)cccc1C)Cc1ccccc1 [denatonium-benzoate]
inactive: 1 nM -0.9% | 8.33 nM -3.36% | 100 nM -2.46% | 833.33 nM -1.56% | 10000 nM -0.4%

CCc1cc(-c2[nH]nc(C)c2-c2ccc3c(c2)OCCO3)c(O)cc1O
inactive: 1 nM -2.8% | 8.33 nM -1.99% | 100 nM -0.23% | 833.33 nM -1.82% | 10000 nM -2.59%

CCc1cccc(N(C)C(=N)Nc2cccc3ccccc23)c1 [aptiganel]
inactive: 1 nM 1.52% | 8.33 nM 1.91% | 100 nM 1.39% | 833.33 nM -2.33% | 10000 nM -4.82%

COc1ccccc1N1CCN(CCCCNC(=O)c2ccc3ccccc3c2)CC1
inactive: 1 nM -1.05% | 8.33 nM 0.24% | 100 nM 1.14% | 833.33 nM -0.36% | 10000 nM -6.44%

CCCC(=O)O[C@]1(C(=O)CO)CC[C@H]2[C@@H]3CCC4=CC(=O)CC[C@]4(C)[C@H]3[C@@H](O)C[C@@]21C [hydrocortisone-butyrate]
inactive: 1 nM -1.77% | 8.33 nM 1.01% | 100 nM 3.36% | 833.33 nM 5.42% | 10000 nM 0.11%

Cn1cnc2c(F)c(Nc3ccc(Br)cc3F)c(C(=O)NOCCO)cc21 [binimetinib]
inactive: 1 nM 3.85% | 8.33 nM -3.38% | 100 nM -9.91% | 833.33 nM -10.1% | 10000 nM -12%

COC(=O)/C=C/C(=O)N[C@@H]1CC[C@@]2(O)[C@H]3Cc4ccc(O)c5c4[C@@]2(CCN3CC2CC2)[C@H]1O5 [beta-funaltrexamine]
inactive: 1 nM -1.34% | 8.33 nM 1.21% | 100 nM -0.8% | 833.33 nM 1.68% | 10000 nM 6.01%

C[C@H](Nc1ncnc2nc[nH]c12)c1cc2cccc(Cl)c2c(=O)n1-c1ccccc1 [duvelisib]
inactive: 1 nM -1.06% | 8.33 nM -0.83% | 100 nM -1.82% | 833.33 nM 0.25% | 10000 nM -3.79%

CCn1cnc(C(=O)NC)c1C(=O)NC [ethimizol]
inactive: 1 nM -1.81% | 8.33 nM 0.39% | 100 nM -1.18% | 833.33 nM 1.42% | 10000 nM 1.32%

O=C(O)CCCNC(=O)c1cccnc1 [pikamilone]
inactive: 1 nM 0.18% | 8.33 nM -2.74% | 100 nM -0.01% | 833.33 nM 0.63% | 10000 nM -1.86%

Cc1cccc(C)c1OCC(=O)N[C@@H](Cc1ccccc1)[C@@H](O)C[C@H](Cc1ccccc1)NC(=O)[C@H](C(C)C)N1CCCNC1=O [lopinavir]
inactive: 1 nM 1.3% | 8.33 nM 1% | 100 nM 1.43% | 833.33 nM 0.57% | 10000 nM 12.6%
